What all share (format): functional
Experiment [1] has as its target Solute carrier family 2, facilitated glucose transporter member 1 (Homo sapiens) (UniProt P11166). Put plainly: ST_JUDE_LEISH: Cytotoxicity at 2uM final concentration against transgenic Leishmania Mexicana promastigotes LmGLUT1 that are glucose transport deficient and complemented with the human glucose transporter GLUT1. Activity is measured by DNA content using SYBR green in vitro.

Experiment [2] concerns the target Hexose transporter 1 (Plasmodium falciparum) (UniProt O97467). As to the kind of experiment: ST_JUDE_LEISH: Cytotoxicity at 2uM final concentration against transgenic Leishmania Mexicana promastigotes LmPfHT that are glucose transport deficient and complemented with the Plasmodium falciparum hexose transporter. Activity is measured by DNA content using SYBR green in vitro.

The target of experiment [3] is Glucose transporter (Leishmania mexicana) (UniProt O61059). Put plainly: ST_JUDE_LEISH: Cytotoxicity at 2uM final concentration against transgenic Leishmania Mexicana promastigotes LmGT2 that are glucose transport deficient and complemented with the L. Mexicana glucose transporter 2. Activity is measured by DNA content using SYBR green in vitro.

Structures are written as SMILES.

Chain of Solute carrier family 2, facilitated glucose transporter member 1 (Homo sapiens) (P11166 whole entry): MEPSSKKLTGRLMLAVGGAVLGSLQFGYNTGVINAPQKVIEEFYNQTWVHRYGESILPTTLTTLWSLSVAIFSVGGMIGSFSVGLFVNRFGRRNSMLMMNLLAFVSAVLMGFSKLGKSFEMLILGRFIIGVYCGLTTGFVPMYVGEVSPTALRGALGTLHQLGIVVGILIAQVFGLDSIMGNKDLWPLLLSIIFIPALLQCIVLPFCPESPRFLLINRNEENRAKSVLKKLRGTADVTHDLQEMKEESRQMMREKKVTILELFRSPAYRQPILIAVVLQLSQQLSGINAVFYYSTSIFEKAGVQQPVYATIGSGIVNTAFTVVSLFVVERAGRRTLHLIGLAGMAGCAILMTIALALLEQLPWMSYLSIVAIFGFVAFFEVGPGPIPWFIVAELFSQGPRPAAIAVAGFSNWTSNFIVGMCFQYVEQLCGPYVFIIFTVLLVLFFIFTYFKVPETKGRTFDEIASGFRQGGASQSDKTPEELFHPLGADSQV

As for `Cc1nc2nc(N)nc(N)c2c(C)c1Cc1ccccc1Br`, the inhibition – broadly, the drop in the measured response relative to a control, in per cent – in experiment [1] is 7.5%; in experiment [2], 14.9%; in experiment [3], 6.78%.

`Cc1cc2ncn(-c3nccc(NCc4ccc(F)cc4)n3)c2cc1C`: the inhibition was -0.72% in experiment [1], -1.37% in experiment [2] and -0.57% in experiment [3].

As for `N#Cc1cncc(-c2nc3c(N4CCN(c5cnccn5)CC4)cccc3n2CCNCc2ccccc2)c1`, the results for the inhibition in experiment [1], in experiment [2] and in experiment [3] were 2.77%, 1.47% and -3.33%, respectively.

For `CN1CCN(c2ccc3nccc(CCN4CCC(NCc5ccc6c(n5)NC(=O)CO6)CC4)c3n2)CC1`, the inhibition was -0.03% in experiment [1], -0.01% in experiment [2] and -0.12% in experiment [3].

Regarding `Cc1ccc(-c2nc3cc(C(=O)NC4CCN(Cc5ccccc5)CC4)ccc3[nH]2)cc1`, the inhibition was 6.09% in experiment [1], 2.07% in experiment [2] and 0.96% in experiment [3].

With `Cc1cc(=NN=Cc2ccccn2)c2cc(F)ccc2[nH]1`, the inhibition was 4.3% in experiment [1], 5.11% in experiment [2] and 0.4% in experiment [3].

Consider `NCC(=O)Nc1cccc(Nc2nccc(-c3c(-c4cccc(NC(=O)c5ccccc5)c4)nn4ccccc34)n2)c1`, for which the values for the inhibition in experiment [1], in experiment [2] and in experiment [3] were 3.36%, 7.49% and 1.14%, respectively.

Turning to `COc1ccc2[nH]c(C)cc(=NN=Cc3cc(OC)c(OC)cc3OC)c2c1`, the inhibition was found to be 5.42% in experiment [1], 5.13% in experiment [2] and 6.18% in experiment [3].

For the compound `CN(C)CCCn1c(N)c(-c2nc3ccccc3[nH]2)c2nc(C#N)c(C#N)nc21`, the results for the inhibition in experiment [1], in experiment [2] and in experiment [3] were -1.02%, 2.05% and -0.05%, respectively.

Turning to `COc1ccccc1-c1csc(C(=O)NC2CCCCN(Cc3ccc(C(C)(C)C)cc3)C2)c1` (centres undefined), the inhibition in experiment [1] was 2.42%; in experiment [2], 1.58%; in experiment [3] it was 2.61%.

Take `CCCCCN1CCC(CNS(=O)(=O)c2ccc(C(=O)Nc3cccc(C(F)(F)F)c3)cc2)CC1`: the inhibition was 0.47% in experiment [1], 0.02% in experiment [2] and -0.33% in experiment [3].

Take `O=C(CSc1nc(-c2ccccc2Cl)ns1)Nc1cccc(Cl)c1`: the inhibition in experiment [1] is 1.59%; in experiment [2], 1.79%; in experiment [3], 0.35%.

As to `COc1ccc(NC(=O)C2c3ccccc3C(=O)N(C3CCCC3)C2c2cccs2)cc1` (centres undefined), the values for the inhibition in experiment [1], in experiment [2] and in experiment [3] were 5.7%, 4.78% and 5%, respectively.

Consider `COc1ccc(F)cc1-c1ccccc1CNC(=O)CN(C)S(=O)(=O)c1cc(C)cc(Cl)c1C`, for which the values for the inhibition in experiment [1], in experiment [2] and in experiment [3] were 1.17%, 1.94% and 0.93%, respectively.

Take `Cc1ccc(Nc2nc(N)c3ccccc3n2)cc1`: the inhibition in experiment [1] is 22%; in experiment [2] it was 17.5%; in experiment [3] it was 4.74%.

With `COCCN1CCC(N(Cc2ccc(-c3ccc(OC(F)(F)F)cc3)cc2)C(=O)Cn2c(CCc3cccc(F)c3F)cc(=O)c3ccccc32)CC1`, the inhibition in experiment [1] is 4.31%; in experiment [2], 4.88%; in experiment [3], 4.4%.

For the compound `CC(C)CCCC(C)(C)NC[C@@H](O)[C@H](Cc1ccccc1)NC(=O)c1cccc(OCC2CC2)c1`, the inhibition in experiment [1] came out at 1.19%; in experiment [2] it was 1.25%; in experiment [3], 1.85%.

Turning to `CN(CCNCc1ccc(-c2cccc(-c3nc4ccccc4[nH]3)c2)cc1)S(C)(=O)=O`, the inhibition in experiment [1] amounted to 0.68%; in experiment [2], 0.26%; in experiment [3], 1.73%.

For the compound `FC(F)(F)c1cccc(CNCC2CCN(Cc3ccc4c(c3)OCO4)CC2)c1`, the figures for the inhibition in experiment [1], in experiment [2] and in experiment [3] were 9.53%, 12.1% and 12.3%, respectively.

Consider `CCC(ON1C(N)=NC(N)=NC1(C)C)c1ccc(Cl)cc1` (centres undefined), for which the inhibition is 6.11% in experiment [1], 8.81% in experiment [2] and 10.4% in experiment [3].

As to `Cn1cnc(CCNC(=O)c2ccc(-c3ccc(-c4nc5cc(C(F)(F)F)ccc5[nH]4)s3)cc2)c1`, the figures for the inhibition in experiment [1], in experiment [2] and in experiment [3] were 2.93%, 3.77% and 3.14%, respectively.

With `O=C(N[C@@H](Cc1ccccc1)C(=O)NCc1cccc(C(F)(F)F)c1)c1ccc(O)c(-c2ccc(Cl)c(Cl)c2)c1`, the inhibition in experiment [1] was 3.7%; in experiment [2], 0.97%; in experiment [3], -2.02%.

In the case of `c1ccc2[nH]c(CN(Cc3nc4ccccc4[nH]3)Cc3nc4ccccc4[nH]3)nc2c1`, the results for the inhibition in experiment [1], in experiment [2] and in experiment [3] were -2.76%, 1.73% and -0.29%, respectively.

On to `Cc1cccc(C(=O)N2CCN(Cc3cccc(NC(=O)c4cccs4)c3)CC2)c1`, for which the inhibition in experiment [1] came to 7.96%; in experiment [2], 9.38%; in experiment [3] it was 7.07%.

Regarding `O=C(NCc1ccco1)c1ccc(S(=O)(=O)c2ccc(Cl)cc2)cc1`, the inhibition in experiment [1] came to 0.13%; in experiment [2], 1.22%; in experiment [3], 0.06%.

As to `Cc1[nH]c(C)c(-c2ccc(-c3ccc(C#N)cc3)nc2)c(=O)c1Br`, the inhibition in experiment [1] came out at 9.47%; in experiment [2], 10.2%; in experiment [3] it was 6.23%.

Regarding `CO/C(=C\C=C\c1cc2cc(Cl)c(Cl)cc2[nH]1)C(=O)NC1CC2CCCC(C1)N2C` (centres undefined), the inhibition came to 1.7% in experiment [1], 0.66% in experiment [2] and 5.12% in experiment [3].

For `CSc1ccc(CN2CCC(NC(=O)c3ccc(-c4ccc(N(C)C)cc4)s3)CC2)cc1`, the inhibition in experiment [1] was found to be 1.5%; in experiment [2] it was 0.28%; in experiment [3], 2.99%.

On to `CC(C)CNC(=O)c1cncc(-c2cccc(CNC3Cc4ccccc4C3)c2)c1`, for which the inhibition came out at 10.7% in experiment [1], 6.1% in experiment [2] and 6.4% in experiment [3].

Turning to `COc1cccc2cc(C(=O)N[C@@H](CC(C)C)C(=O)N[C@H](C=NN3CCOC3=O)Cc3ccccc3)oc12`, the inhibition in experiment [1] was -0.71%; in experiment [2] it was 0.23%; in experiment [3] it was -0.91%.

Turning to `NCCCCc1c(-c2ccc(Cl)c(Cl)c2)[nH]c2ccc(Cl)cc12`, the inhibition in experiment [1] is -2.7%; in experiment [2] it was -1.68%; in experiment [3] it was -3.34%.

As to `CC(=O)c1sc(Cc2nc3ccccc3s2)nc1C`, the inhibition was 0.49% in experiment [1], 1.15% in experiment [2] and -1.55% in experiment [3].

On to `O=S(=O)(NCCN1CCCC1)c1ccc(-c2ccc(CNCc3ccc(F)cc3)cc2)cc1F`, for which the inhibition turned out to be 5.72% in experiment [1], 5.82% in experiment [2] and 3.28% in experiment [3].

Values taken from ChEMBL document CHEMBL3433997, “St. Jude Leishmania screening dataset” (2016).
